{"source": "PubChem BioAssay AID1159580", "about": "(chemical genetic matrix, 2015)", "assay": "chemical genetic growth profiling, strain panel (AID 1159580);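 note: tested at 20 µM; growth read once vehicle control cultures reached saturation at 30 °C; 1 = growth at the plate median or of vehicle wells; lower values mean less growth of the strain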", "conditions": "growth OD", "key": {"[1]": {"conditions": "S. cerevisiae deletion strains, locus YAL013W, strain DEP1, active compounds read low"}, "[2]": {"conditions": "S. cerevisiae deletion strains, locus YBR229C, strain ROT2, active compounds read low"}, "[3]": {"conditions": "S. cerevisiae deletion strains, locus YDL101C, strain DUN1, active compounds read low"}, "[4]": {"conditions": "S. cerevisiae deletion strains, locus YDR150W, strain NUM1, active compounds read low"}, "[5]": {"conditions": "S. cerevisiae deletion strains, locus YEL061C, strain CIN8, active compounds read low"}, "[6]": {"conditions": "S. cerevisiae deletion strains, locus YGR078C, strain PAC10, active compounds read low"}, "[7]": {"conditions": "S. cerevisiae deletion strains, locus YHR030C, strain SLT2, active compounds read low"}, "[8]": {"conditions": "S. cerevisiae deletion strains, locus YHR087W, strain rtc3, active compounds read low"}, "[9]": {"conditions": "S. cerevisiae deletion strains, locus YJL187C, strain SWE1, active compounds read low"}, "[10]": {"conditions": "S. cerevisiae deletion strains, locus YJR043C, strain POL32, active compounds read low"}, "[11]": {"conditions": "S. cerevisiae deletion strains, locus YJR075W, strain HOC1, active compounds read low"}, "[12]": {"conditions": "S. cerevisiae deletion strains, locus YKL190W, strain CNB1, active compounds read low"}, "[13]": {"conditions": "S. cerevisiae deletion strains, locus YLR039C, strain RIC1, active compounds read low"}, "[14]": {"conditions": "S. cerevisiae deletion strains, locus YLR058C, strain SHM2 (second series), active compounds read low"}, "[15]": {"conditions": "S. cerevisiae deletion strains, locus YLR085C, strain ARP6, active compounds read low"}, "[16]": {"conditions": "S. cerevisiae deletion strains, locus YLR262C, strain YPT6, active compounds read low"}, "[17]": {"conditions": "S. cerevisiae deletion strains, locus YML094W, strain GIM5, active compounds read low"}, "[18]": {"conditions": "S. cerevisiae deletion strains, locus YMR219W, strain ESC1, active compounds read low"}, "[19]": {"conditions": "S. cerevisiae deletion strains, locus YMR263W, strain SAP30, active compounds read low"}, "[20]": {"conditions": "S. cerevisiae deletion strains, locus YNL128W, strain TEP1, active compounds read low"}, "[21]": {"conditions": "S. cerevisiae deletion strains, locus YNL153C, strain GIM3, active compounds read low"}, "[22]": {"conditions": "S. cerevisiae deletion strains, locus YNL298W, strain CLA4 (second series), active compounds read low"}, "[23]": {"conditions": "S. cerevisiae deletion strains, locus YNL322C, strain KRE1, active compounds read low"}, "[24]": {"conditions": "S. cerevisiae deletion strains, locus YNR030W, strain Alg12, active compounds read low"}, "[25]": {"conditions": "S. cerevisiae deletion strains, locus YPL055C, strain LGE1, active compounds read low"}, "[26]": {"conditions": "S. cerevisiae deletion strains, locus YPL241C, strain CIN2, active compounds read low"}, "[27]": {"conditions": "S. cerevisiae deletion strains, locus YPR135W, strain CTF4, active compounds read low"}, "[28]": {"conditions": "S. cerevisiae strains, strain wild type, active compounds read low"}, "[29]": {"conditions": "S. cerevisiae deletion strains, locus YMR307W, strain GAS1, active compounds read low"}}, "note": "In all, about 5,500 compounds went through this assay and about 2,000 (36%) were called active. About 18% were inconclusive and are not listed. The list shows a part of the results. Values without a mark were called inactive. Cut-off read from the data, not from the text of the source: active = normalized growth mostly below about 0.91 (no sharp cut-off); inconclusive = no clear call, values can overlap the other calls; inactive = mostly above about 0.92."}
{"smiles": "O=C1c2cccc3cc([N+](=O)[O-])cc(c23)C(=O)N1CCO", "values": [{"measurement": "normalized growth", "setting": "[1]", "value": 0.992}, {"measurement": "normalized growth", "setting": "[2]", "value": 1.02}, {"measurement": "normalized growth", "setting": "[3]", "value": 0.974}, {"measurement": "normalized growth", "setting": "[4]", "value": 0.995}, {"measurement": "normalized growth", "setting": "[5]", "value": 1.01}, {"measurement": "normalized growth", "setting": "[6]", "value": 0.988}, {"measurement": "normalized growth", "setting": "[7]", "value": 1.04}, {"measurement": "normalized growth", "setting": "[8]", "value": 1.02}, {"measurement": "normalized growth", "setting": "[9]", "value": 0.984}, {"measurement": "normalized growth", "setting": "[10]", "value": 0.995}, {"measurement": "normalized growth", "setting": "[11]", "value": 1.02}, {"measurement": "normalized growth", "setting": "[12]", "value": 1.02}, {"measurement": "normalized growth", "setting": "[13]", "value": 1.03}, {"measurement": "normalized growth", "setting": "[14]", "value": 1.01}, {"measurement": "normalized growth", "setting": "[15]", "value": 0.908}, {"measurement": "normalized growth", "setting": "[16]", "value": 1.05}, {"measurement": "normalized growth", "setting": "[17]", "value": 0.976}, {"measurement": "normalized growth", "setting": "[18]", "value": 1.01}, {"measurement": "normalized growth", "setting": "[19]", "value": 0.984}, {"measurement": "normalized growth", "setting": "[20]", "value": 1}, {"measurement": "normalized growth", "setting": "[21]", "value": 1.02}, {"measurement": "normalized growth", "setting": "[22]", "value": 0.975}, {"measurement": "normalized growth", "setting": "[23]", "value": 1.01}, {"measurement": "normalized growth", "setting": "[24]", "value": 0.985}, {"measurement": "normalized growth", "setting": "[25]", "value": 0.991}, {"measurement": "normalized growth", "setting": "[26]", "value": 1.01}, {"measurement": "normalized growth", "setting": "[27]", "value": 0.89}, {"measurement": "normalized growth", "setting": "[28]", "value": 1.01}]}
{"smiles": "O=C1c2cccc3c([N+](=O)[O-])ccc(c23)C(=O)N1Cc1ccco1", "values": [{"measurement": "normalized growth", "setting": "[1]", "value": "0.81 (active)"}, {"measurement": "normalized growth", "setting": "[2]", "value": 0.94}, {"measurement": "normalized growth", "setting": "S. cerevisiae deletion strains, locus YCL061C, strain MRC1, active compounds read low", "value": "0.896 (active)"}, {"measurement": "normalized growth", "setting": "[3]", "value": "0.873 (active)"}, {"measurement": "normalized growth", "setting": "[4]", "value": "0.763 (active)"}, {"measurement": "normalized growth", "setting": "[5]", "value": "0.909 (active)"}, {"measurement": "normalized growth", "setting": "[6]", "value": "0.879 (active)"}, {"measurement": "normalized growth", "setting": "[7]", "value": "0.321 (active)"}, {"measurement": "normalized growth", "setting": "[8]", "value": 0.974}, {"measurement": "normalized growth", "setting": "[9]", "value": 0.995}, {"measurement": "normalized growth", "setting": "[10]", "value": "0.791 (active)"}, {"measurement": "normalized growth", "setting": "[11]", "value": 0.97}, {"measurement": "normalized growth", "setting": "[12]", "value": 0.934}, {"measurement": "normalized growth", "setting": "[13]", "value": 0.852}, {"measurement": "normalized growth", "setting": "[14]", "value": 0.972}, {"measurement": "normalized growth", "setting": "[15]", "value": "0.341 (active)"}, {"measurement": "normalized growth", "setting": "[16]", "value": 0.815}, {"measurement": "normalized growth", "setting": "[17]", "value": "0.797 (active)"}, {"measurement": "normalized growth", "setting": "[18]", "value": 0.98}, {"measurement": "normalized growth", "setting": "[19]", "value": "0.796 (active)"}, {"measurement": "normalized growth", "setting": "[29]", "value": 0.739}, {"measurement": "normalized growth", "setting": "[20]", "value": 0.958}, {"measurement": "normalized growth", "setting": "[21]", "value": "0.899 (active)"}, {"measurement": "normalized growth", "setting": "[22]", "value": "0.753 (active)"}, {"measurement": "normalized growth", "setting": "[23]", "value": 0.997}, {"measurement": "normalized growth", "setting": "[24]", "value": "0.559 (active)"}, {"measurement": "normalized growth", "setting": "[25]", "value": "0.628 (active)"}, {"measurement": "normalized growth", "setting": "[26]", "value": "0.634 (active)"}, {"measurement": "normalized growth", "setting": "[27]", "value": "0.382 (active)"}, {"measurement": "normalized growth", "setting": "[28]", "value": 0.935}]}
{"smiles": "Cc1nc2c([nH]1)c(=O)n(C)c(=O)n2Cc1ccco1", "values": [{"measurement": "normalized growth", "setting": "[1]", "value": 1.04}, {"measurement": "normalized growth", "setting": "S. cerevisiae deletion strains, locus YAL040C, strain CLN3, active compounds read low", "value": 1}, {"measurement": "normalized growth", "setting": "S. cerevisiae deletion strains, locus YCL061C, strain MRC1 (second series), active compounds read low", "value": 1.01}, {"measurement": "normalized growth", "setting": "[4]", "value": 1}, {"measurement": "normalized growth", "setting": "S. cerevisiae deletion strains, locus YDR363W, strain ESC2, active compounds read low", "value": 1.03}, {"measurement": "normalized growth", "setting": "S. cerevisiae deletion strains, locus YER002W, strain NOP16, active compounds read low", "value": 0.998}, {"measurement": "normalized growth", "setting": "[29]", "value": 1.02}, {"measurement": "normalized growth", "setting": "S. cerevisiae deletion strains, locus YNL175C, strain NOP13, active compounds read low", "value": 1.01}, {"measurement": "normalized growth", "setting": "S. cerevisiae deletion strains, locus YNL197C, strain WHI3, active compounds read low", "value": 1.01}, {"measurement": "normalized growth", "setting": "S. cerevisiae deletion strains, locus YNL224C, strain SQS1, active compounds read low", "value": 0.995}, {"measurement": "normalized growth", "setting": "[23]", "value": 1.02}, {"measurement": "normalized growth", "setting": "S. cerevisiae deletion strains, locus YOR083W, strain WHI5 (second series), active compounds read low", "value": 1.05}, {"measurement": "normalized growth", "setting": "[25]", "value": 1.01}]}
